Compound activity from PubChem.
Sampled rows, rich in hits. Any-hit rate of the full collection: about 3.8%.
TrxR1 inh = blocks rat thioredoxin reductase 1; O89049; Potency, µM (titrated, usually from 114 µM), for inactives: top-dose activity change, negative = inhibition, most hits filed as inhibitors; AID 588453; recombinant rTrxR1, NADPH fluorescence consumption, selenite substrate; 390,000 compounds, 1% hits; note: nearly all actives have a fitted effect of over 65% in size
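Rat TrxR1 (90 nM in the dispensed reagent) was pre-reduced with 400 uM NADPH for 5 min at room temperature, then incubated with compound for 15 min. After 400 uM selenite was added, NADPH fluorescence (Ex 340/Em 450 nm) was followed for 8 min.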
GLS inh = glutaminase GLS (human) inhibition; O94925; GLS enzymatic activity, qHTS titration; Potency, µM (highest dose often 45.5 µM), without a hit: at the top dose activity change, negative = inhibition, usual class: inhibitors; 410,000 compounds, 0.21% hits; AID 624170
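hKGA in 45 mM KH2PO4 pH 8.2, 0.02% Tween-20 with pin-transferred compounds; 1 mM L-glutamine (stock) plus glutamate oxidase/HRP/Amplex Red coupling added. Fluorescence read initially and after 30 min at RT.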
TrxR1 substrate = is turned over as a substrate by rat TrxR1 | purified TrxR1 substrate turnover, NADPH consumption readout | Potency, µM (doses to about 114 µM), inactives show top-dose activity change, negative = substrate turnover | 390,000 compounds, 0.01% hits | AID 588456; note: nearly all actives have a fitted effect of over 50% in size
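Rat TrxR1, dispensed at 90 nM, was prereduced with 400 uM NADPH (final) for 5 min at ~22 deg C, then incubated with compound 15 min before 400 uM selenite. A first-read NADPH fluorescence drop versus no-compound background flagged substrates.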
Sfp PPTase inh = Sfp phosphopantetheinyl transferase inhibition; Biochemical Sfp PPTase activity, qHTS; Potency, µM, inactives show largest response in the series, negative = inhibition, most hits filed as inhibitors; 310,000 compounds, 3.5% hits; AID 1490;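 note: the enzyme is Sfp with the accession as filed and its product quenches rhodamine fluorescence; 0% = enzyme reaction without inhibitor and -100% = no enzyme wells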
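After 15 min at room temperature with compound, 15 nM Sfp received 5 uM rhodamine-CoA plus 12.5 uM BHQ-2-ybbR (50 mM Hepes pH 7.6, 10 mM MgCl2). Rate came from the fluorescence difference over 30 min, ex 525/em 598 nm.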
GCN5L2 inh = blocks human GCN5L2 histone acetyltransferase; Q92830; GCN5L2 HAT assay, ThioGlo1 CoA-SH fluorescence; Potency, µM (doses to about 58.9 µM), for the others: at the highest dose activity change, negative = inhibition, actives largely listed as inhibitors; 390,000 compounds, 0.21% hits; AID 504327
Target sequence (Q92830 whole entry, looked up): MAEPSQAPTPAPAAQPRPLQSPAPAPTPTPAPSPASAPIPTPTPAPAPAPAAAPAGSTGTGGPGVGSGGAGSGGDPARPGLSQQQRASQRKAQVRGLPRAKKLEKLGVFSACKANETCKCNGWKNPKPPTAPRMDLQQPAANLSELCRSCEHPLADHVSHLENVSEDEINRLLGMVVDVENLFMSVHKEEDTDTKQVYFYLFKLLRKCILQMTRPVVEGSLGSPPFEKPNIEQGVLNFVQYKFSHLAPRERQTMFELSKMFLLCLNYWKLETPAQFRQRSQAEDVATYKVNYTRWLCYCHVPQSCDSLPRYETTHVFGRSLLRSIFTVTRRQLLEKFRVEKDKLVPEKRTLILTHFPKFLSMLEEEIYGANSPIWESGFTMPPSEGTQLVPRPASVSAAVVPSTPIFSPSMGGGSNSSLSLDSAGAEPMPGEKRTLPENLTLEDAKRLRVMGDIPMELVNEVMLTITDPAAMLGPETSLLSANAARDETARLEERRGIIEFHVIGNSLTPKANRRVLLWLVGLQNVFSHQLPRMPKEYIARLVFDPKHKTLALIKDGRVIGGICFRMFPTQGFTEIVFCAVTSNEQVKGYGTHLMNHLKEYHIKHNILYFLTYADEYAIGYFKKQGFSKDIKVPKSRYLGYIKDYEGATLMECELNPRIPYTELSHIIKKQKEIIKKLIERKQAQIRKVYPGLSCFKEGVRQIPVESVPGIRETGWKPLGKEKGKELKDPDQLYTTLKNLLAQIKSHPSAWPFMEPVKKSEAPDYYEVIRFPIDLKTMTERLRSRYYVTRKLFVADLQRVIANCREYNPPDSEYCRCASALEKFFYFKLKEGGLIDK
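qHTS, 1536-well. 20nM enzyme, pH 7.5 HEPES/EDTA/Tween-20 buffer; 15 min compound preinc., RT. Start: 75uM H3(1-25), 70uM AcCoA, 50uM ThioGlo1. Read Ex340/Em540 at t=0 (autofluorescence flag) and t=20 min.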
VDR inh = blocks the human vitamin D receptor | P11473 | VDR-SRC2-3 peptide fluorescence polarization, 2 h | Potency, µM, for the others: max response, negative = inhibition, usual class: inhibitors | 400,000 compounds, 0.93% hits | AID 504847
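Fluorescence polarization assay measuring small-molecule disruption of VDR binding to the coregulator peptide SRC2-3. Compounds were pin-transferred (23 nl) into the reagent mix and incubated 2 h at room temperature before reading.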
* = called active by the depositor; ? = inconclusive; . = no result shown; ! = not confirmed by another sample; [ ] = another dose, or the depositor's remark. Calls come from the whole dose curve; as a rule, active = well fitted curve in the direction sought with a large enough effect; inconclusive = small, poorly fitted or top-dose-only effect, or another doubt; inactive = no such curve, though single readings can be large; an effect the other way counts as inactive or inconclusive. Unless noted, % is set by controls: 0 for no effect and ±100 for the full control effect; potency is the fitted concentration of half-maximal effect.

SMILES | TrxR1 inh | GLS inh | TrxR1 substrate | Sfp PPTase inh | GCN5L2 inh | VDR inh
COc1ccc(C)cc1NS(=O)(=O)c1ccc2c(c1)[C@H]1C=CC[C@H]1[C@@H](c1cccc(Cl)c1)N2 | ? | -29% | -4% | . | -18% | -8%
CN=c1scc(C)n1/N=C/c1ccc(O)c(O)c1O | ? | ? | -17% | 25µM* | ? | -3%
Cc1ccc(C)c(NC(=O)CN(C)C(=O)CCN2C(=O)c3ccccc3C2=O)c1 | 17%[57.1 µM] | -15% | -4% | -1% | -5% | -2%
Brc1cc2c(cc1Br)OCCOCCOCCOCCO2 | 11%[57.1 µM] | ? | 5%[57.1 µM] | 8% | 1% | 28µM*
S=C(Nc1ccc2cn[nH]c2c1)Nc1ccc(Cl)cc1Cl | -13%[57.1 µM] | 3% | 2% | 16µM* | 5% | ?
CC(C)=CCOc1ccc(/C=C/C(=O)c2ccc(OCC=C(C)C)cc2OCC(=O)O)cc1 | . | -1% | . | ? | 10µM* | 10µM*
CC(/C=C\c1ccccc1)=C/C(=O)O | 3%[57.1 µM] | 9% | 5%[57.1 µM] | 9% | -18% | -10%
CCOC(=O)c1c(C)[nH]c(C2=NNC(=Nc3ccccc3OC)SC2)c1C | 11%[57.1 µM] | ? | -23%[57.1 µM] | 79µM* | -8% | ?
Cc1ccc(/C=C/C(=O)N2CC(C)CC(C)C2)o1 (configuration not stated) | ? | -11% | -6% | 16µM* | -10% | ?
O=C(N/N=C/c1ccc(Cl)cc1Cl)c1cccc(F)c1 | 27% | -2% | 6% | 20µM* | -2% | -6%
CC1(C)Cc2c(C#N)c(OCC(=O)c3ccccc3)nc(-c3ccoc3)c2CO1 | 50µM* | -1% | -4% | -15% | -3% | ?
COc1ccccc1N1CCN(C(=O)COc2ccc(Cl)cc2Br)CC1 | 10% | -3% | -4% | -20% | -6% | -13%
CC(Sc1n[nH]c(=O)[nH]c1=O)C(=O)OCc1ccccc1 (configuration not stated) | -3% | 6% | -10% | 79µM* | . | 2%
COc1ccc2nc(C)cc(N/N=C/c3ccccc3)c2c1 | -7% | 15% | -3% | . | -19% | -14%
Cc1ccc(S(=O)(=O)N2CCCCC2)cc1NC(=O)COC(=O)Cc1cccc2ccccc12 | 10%[57.1 µM] | 15% | 5% | 6% | -7% | 3%
Cc1cc(=O)[nH]c2nnc(SCc3ccc(C(F)(F)F)cc3)n12 | 17%[57.1 µM] | -10% | -1%[57.1 µM] | . | -5% | -3%
Cc1csc(NC(=O)c2ccc[nH]c2=O)n1 | -3% | 7% | -9% | 25% | 1% | -13%
Nc1ccc2c(c1)C/C(=C/c1ccco1)C2=O | 56µM* | 7% | -5% | -65% | ? | -13%
CCOc1cccc(C2C(C(=O)c3ccc(C)o3)=C(O)C(=O)N2Cc2ccncc2)c1 (configuration not stated) | -34% | 19% | -14% | ? | -7% | -8%
Cn1c(N)c(C(=O)Nc2ccc3ccccc3c2)sc1=S | 18% | 4% | 4% | 14µM* | -14% | -25%
COC(=O)c1ccc(N2C(=O)CC(Sc3n[nH]c(C)n3)C2=O)cc1 (configuration not stated) | 13µM* | -20% | -1% | ? | -16% | -5%
Cc1ccc(-c2nnc(N3CCN(C(=O)COc4cccc(C)c4)CC3)c3ccccc23)cc1 | 3%[57.1 µM] | 18% | 2%[57.1 µM] | -6% | -10% | -11%
O=S(=O)(NCc1cccs1)c1cccc2cccnc12 | -5% | 4% | -11% | 1% | 4µM* | 8%
CN(C)c1oc(-c2ccccc2[N+](=O)[O-])nc1C#N | ? | 16% | 4% | 10µM* | -13% | 32µM*
CCOc1ccc(Nc2nc(Cc3nnc(SCC(=O)NCC4CCCO4)n3C)cs2)cc1 (configuration not stated) | 14% | 14% | 1% | 28µM* | 14% | -15%
COc1ccc2c(=O)cc(-c3ccc(O)cc3)oc2c1 | . | . | . | -1% | . | .
Cc1ccc(C(=O)NC2CCCCNC2=O)cc1 (configuration not stated) | 28% | -1% | 7% | 8% | 3% | -4%
